Assay results reported in publication PMC3315485, “Probing the Informational and Regulatory Plasticity of a Transcription Factor DNA–Binding Domain”.
Residue numbers refer to the chain shown, from its start.

Experiments:
Assay in all cases: MITOMI; MITOMI, 295 K (22 C); buffer, salt and pH not stated in the material; high values mean tight binding
Conditions in all cases: protein: ivt; label: fluorescent; dsDNA, one strand shown
[1] = biological target: T1, MarA wild type (WQR) (Escherichia coli, UniProt P0ACH5 1-127)
T1 sequence: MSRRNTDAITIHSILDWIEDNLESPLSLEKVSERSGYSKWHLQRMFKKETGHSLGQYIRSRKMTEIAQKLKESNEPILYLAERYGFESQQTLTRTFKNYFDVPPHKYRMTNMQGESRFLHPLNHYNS
In short: (§1)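 Association constants were determined by MITOMI and are expressed for each site relative to the site with the highest affinity for the same protein variant. The MarA protein variants were made with the RTS E. coli HY kit by in vitro transcription and translation and labelled through addition of tRNA-lys-bodipy-fl. Testing covered 64 synthesized mar binding site variants, with fluorescence read on Genepix at 295K.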

[2] = biological target: T2, MarA RQR (Escherichia coli, UniProt P0ACH5 1-127, W40R)
T2 sequence: T1 sequence with W40R
In short: as §1

[3] = biological target: T3, MarA RTR (Escherichia coli, UniProt P0ACH5 1-127, W40R;Q43T)
T3 sequence: T1 sequence with W40R, Q43T
In short: as §1

[4] = biological target: T4, MarA SAR (Escherichia coli, UniProt P0ACH5 1-127, W40S;Q43A)
T4 sequence: T1 sequence with W40S, Q43A
In short: as §1

[5] = biological target: T5, MarA TRR (Escherichia coli, UniProt P0ACH5 1-127, W40T;Q43R)
T5 sequence: T1 sequence with W40T, Q43R
In short: as §1

ATGACCCGTTTTGCTAAAT was tested. Which binding signal [1] did it give?
Its binding signal is 0.32 Ka relative to the best site of the variant.

And the binding signal [2]?
The binding signal was 0.701 Ka relative to the best site of the variant.

And the binding signal [3]?
Its binding signal is 0.63 Ka relative to the best site of the variant.

What about the binding signal [4] of the same sequence?
Its binding signal is 0.573 Ka relative to the best site of the variant.

And the binding signal [5]?
The binding signal was 0.379 Ka relative to the best site of the variant.

For ATGCTACGTTTTGCTAAAT, which binding signal [1] is on record?
The binding signal was 0.363 Ka relative to the best site of the variant.

And the binding signal [2]?
Its binding signal is 0.117 Ka relative to the best site of the variant.

What about the binding signal [3] of the same sequence?
The binding signal was 0.285 Ka relative to the best site of the variant.

And the binding signal [4]?
The binding signal was 0.491 Ka relative to the best site of the variant.

And the binding signal [5]?
The binding signal was 0.571 Ka relative to the best site of the variant.

Which results are given for ATGTATCGTTTTGCTAAAT?
binding signal [1]: 0.282 Ka relative to the best site of the variant; binding signal [2]: 0.121 Ka relative to the best site of the variant; binding signal [3]: 0.902 Ka relative to the best site of the variant; binding signal [4]: 0.221 Ka relative to the best site of the variant; binding signal [5]: 0.432 Ka relative to the best site of the variant

With ATGCCCCGTTTTGCTAAAT as the sequence, how does the binding signal [1] read?
The binding signal was 0.272 Ka relative to the best site of the variant.

What about the binding signal [2] of the same sequence?
Its binding signal is 0.294 Ka relative to the best site of the variant.

And the binding signal [3]?
Its binding signal is 0.243 Ka relative to the best site of the variant.

What about the binding signal [4] of the same sequence?
The binding signal was 0.492 Ka relative to the best site of the variant.

What about the binding signal [5] of the same sequence?
Its binding signal is 0.397 Ka relative to the best site of the variant.

Which binding signal [1] does the source give for ATGGTTCGTTTTGCTAAAT here?
Its binding signal is 0.203 Ka relative to the best site of the variant.

And the binding signal [2]?
Its binding signal is 0.13 Ka relative to the best site of the variant.

What about the binding signal [3] of the same sequence?
Its binding signal is 0.189 Ka relative to the best site of the variant.

What about the binding signal [4] of the same sequence?
Its binding signal is 0.805 Ka relative to the best site of the variant.

And the binding signal [5]?
The binding signal was 0.368 Ka relative to the best site of the variant.

ATGCATCGTTTTGCTAAAT was tested. Which binding signal [1] did it give?
The binding signal was 0.317 Ka relative to the best site of the variant.

What about the binding signal [2] of the same sequence?
Its binding signal is 0.112 Ka relative to the best site of the variant.

And the binding signal [3]?
The binding signal was 0.186 Ka relative to the best site of the variant.

What about the binding signal [4] of the same sequence?
Its binding signal is 0.449 Ka relative to the best site of the variant.

And the binding signal [5]?
Its binding signal is 0.422 Ka relative to the best site of the variant.

ATGATACGTTTTGCTAAAT was tested. Which binding signal [1] did it give?
The binding signal was 0.279 Ka relative to the best site of the variant.

And the binding signal [2]?
Its binding signal is 0.108 Ka relative to the best site of the variant.

And the binding signal [3]?
Its binding signal is 0.208 Ka relative to the best site of the variant.

What about the binding signal [4] of the same sequence?
Its binding signal is 0.962 Ka relative to the best site of the variant.

And the binding signal [5]?
The binding signal was 0.498 Ka relative to the best site of the variant.

What does the source list for ATGATCCGTTTTGCTAAAT?
binding signal [1]: 0.22 Ka relative to the best site of the variant; binding signal [2]: 0.117 Ka relative to the best site of the variant; binding signal [3]: 0.175 Ka relative to the best site of the variant; binding signal [4]: 0.872 Ka relative to the best site of the variant; binding signal [5]: 0.466 Ka relative to the best site of the variant

Which binding signal [1] does the source give for ATGTCACGTTTTGCTAAAT here?
Its binding signal is 0.38 Ka relative to the best site of the variant.

And the binding signal [2]?
The binding signal was 0.819 Ka relative to the best site of the variant.

What about the binding signal [3] of the same sequence?
The binding signal was 0.306 Ka relative to the best site of the variant.

And the binding signal [4]?
Its binding signal is 0.302 Ka relative to the best site of the variant.

What about the binding signal [5] of the same sequence?
Its binding signal is 0.461 Ka relative to the best site of the variant.

Which results are given for ATGTTACGTTTTGCTAAAT?
binding signal [1]: 0.288 Ka relative to the best site of the variant; binding signal [2]: 0.135 Ka relative to the best site of the variant; binding signal [3]: 0.177 Ka relative to the best site of the variant; binding signal [4]: 0.202 Ka relative to the best site of the variant; binding signal [5]: 0.518 Ka relative to the best site of the variant

Which results are given for ATGTGTCGTTTTGCTAAAT?
binding signal [1]: 0.284 Ka relative to the best site of the variant; binding signal [2]: 0.132 Ka relative to the best site of the variant; binding signal [3]: 0.231 Ka relative to the best site of the variant; binding signal [4]: 0.282 Ka relative to the best site of the variant; binding signal [5]: 0.424 Ka relative to the best site of the variant

ATGTCGCGTTTTGCTAAAT was tested. Which binding signal [1] did it give?
The binding signal was 0.426 Ka relative to the best site of the variant.

And the binding signal [2]?
Its binding signal is 0.635 Ka relative to the best site of the variant.

What about the binding signal [3] of the same sequence?
The binding signal was 0.353 Ka relative to the best site of the variant.

What about the binding signal [4] of the same sequence?
Its binding signal is 0.219 Ka relative to the best site of the variant.

What about the binding signal [5] of the same sequence?
Its binding signal is 0.463 Ka relative to the best site of the variant.

Which results are given for ATGGTCCGTTTTGCTAAAT?
binding signal [1]: 0.209 Ka relative to the best site of the variant; binding signal [2]: 0.18 Ka relative to the best site of the variant; binding signal [3]: 0.146 Ka relative to the best site of the variant; binding signal [4]: 0.98 Ka relative to the best site of the variant; binding signal [5]: 0.442 Ka relative to the best site of the variant

ATGCGCCGTTTTGCTAAAT was tested. Which binding signal [1] did it give?
Its binding signal is 0.223 Ka relative to the best site of the variant.

What about the binding signal [2] of the same sequence?
Its binding signal is 0.154 Ka relative to the best site of the variant.

And the binding signal [3]?
The binding signal was 0.178 Ka relative to the best site of the variant.

What about the binding signal [4] of the same sequence?
The binding signal was 0.602 Ka relative to the best site of the variant.

And the binding signal [5]?
Its binding signal is 0.457 Ka relative to the best site of the variant.

For ATGTTCCGTTTTGCTAAAT, which binding signal [1] is on record?
Its binding signal is 0.197 Ka relative to the best site of the variant.

ATGAGGCGTTTTGCTAAAT was tested. Which binding signal [1] did it give?
Its binding signal is 0.283 Ka relative to the best site of the variant.

And the binding signal [2]?
Its binding signal is 0.103 Ka relative to the best site of the variant.

And the binding signal [3]?
Its binding signal is 0.212 Ka relative to the best site of the variant.

And the binding signal [4]?
The binding signal was 0.726 Ka relative to the best site of the variant.

What about the binding signal [5] of the same sequence?
Its binding signal is 0.475 Ka relative to the best site of the variant.
